# Screening results: PubChem, National Center for Advancing Translational Sciences (NCATS)
# LDHA inh – LDHA (human) enzyme inhibition. P00338. purified LDHA, NADH/diaphorase-resazurin fluorescence; stronger effect = lower value. activity change, % (values are at about 110 or 230 µM). actives 0.15% (n = 480,000). AID 1347041; in the data active = activity change below about -30%;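 also: plate controls were DMSO wells for no effect and wells without enzyme for full effect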
#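 Resorufin fluorescence (ex540/em590), read at 0 and 20 min after diaphorase/resazurin addition, reports the NADH left after a 5 min room-temperature reaction of 2 nM human LDH5 with 0.06 mM NADH and 0.2 mM pyruvate.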
# D1 ag – human D1 receptor agonism; activation, % at 2 µM; P21728; HEK293 T-REx D1 cells, calcium flux, agonist mode; actives 1% (n = 360,000); also: 0% is about no effect
# Target sequence (P21728 whole entry, looked up): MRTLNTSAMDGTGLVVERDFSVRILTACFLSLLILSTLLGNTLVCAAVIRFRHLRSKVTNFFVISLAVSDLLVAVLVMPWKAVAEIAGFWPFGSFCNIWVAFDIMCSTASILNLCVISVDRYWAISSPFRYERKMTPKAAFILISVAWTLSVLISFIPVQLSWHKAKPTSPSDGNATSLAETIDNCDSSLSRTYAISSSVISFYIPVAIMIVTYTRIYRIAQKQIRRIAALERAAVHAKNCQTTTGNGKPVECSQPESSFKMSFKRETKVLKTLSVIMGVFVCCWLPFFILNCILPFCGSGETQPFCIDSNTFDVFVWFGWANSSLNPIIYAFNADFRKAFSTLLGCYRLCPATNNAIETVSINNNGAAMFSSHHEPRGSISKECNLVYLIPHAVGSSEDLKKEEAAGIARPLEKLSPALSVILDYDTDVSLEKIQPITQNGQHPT
#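 Inducible HEK293 T-REx D1 cells, force-coupled to calcium signalling, were plated at 4000 cells/well with tetracycline and held overnight at 30 C. After no-wash calcium dye loading, compound-evoked calcium rise over 180 s flagged agonists.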
# D1 antagonist – antagonists of human D1 dopamine receptor | activity change, negative = inhibition, % at 10 µM | actives 3.2% (n = 360,000) | P21728 | HEK293 TREx D1 cells, calcium flux, dopamine EC80; stronger effect = lower value; in the data active = activity change below about -30%; also: % is scaled to controls: 0 for no effect and ±100 for the full control effect
#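 Calcium flux readout: force-coupled, inducible Hek293 Trex D1 line, cells induced overnight at 30 C with tetracycline, dye-loaded 30–90 min at RT. Antagonism scored against EC80 dopamine challenge given 180 s after compound.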
# TRHR enhancer – allosteric enhancers of human TRH receptor; P34981; TRHR cells, fluo-8 calcium fluorescence, EC20 TRH enhancement; enhancement, % at 2 µM; actives 0.66% (n = 360,000); in the data active = enhancement above about 30%; also: 0% is about no effect
#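 TRHR-expressing cells loaded with fluo-8 calcium dye were read kinetically (ex 480/em 530) during compound addition, then stimulated with an EC20 of TRH (10 nM final). Enhancement of the Gq-mediated intracellular calcium response was scored.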
# D1 potentiator – enhances dopamine response at the human D1 receptor | potentiation, % at 10 µM | P21728 | HEK293 TREx D1 cells, calcium flux, dopamine EC20 potentiation | actives 0.036% (n = 360,000) | AID 504651; in the data active = potentiation above about 30%; also: 0% is about no effect
# TRHR ag – activates the human TRH receptor; actives 0.18% (n = 360,000); AID 493084; P34981; TRHR cells, calcium flux fluo-8, FDSS agonist mode; activation, % at 2 µM; also: 0% is about no effect
#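 Agonist-mode FDSS calcium read (Ex 480/Em 530, 1 s cycles) in 1536-well TRHR cells with fluo-8 dye, after 10-cycle baseline and 23 nL compound addition; TRH at EC20 (10 nM final) added afterwards for the enhancer phase.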
# * hit, by the source's call; · = no result shown; ! = not active in a repeat. Sampled rows, rich in hits. Any-hit rate of the full collection: about 3.6%. Rule as the data show it, unless noted: active = activation above about 30%; inactive = the rest.
SMILES,LDHA inh,D1 ag,D1 antagonist,TRHR enhancer,D1 potentiator,TRHR ag
O=C1CC(c2ccc(S(=O)(=O)NC3CC3)cc2)CN1 (stereo not given),-10,1,-14,-4,-1,1
CC(=O)Nc1cc(C(=O)NCc2ccc(F)cc2)ccc1S(=O)(=O)c1ccc(C)cc1,1,-4,-67*,1,1,-1
O=C(CSc1nc2cc([N+](=O)[O-])ccc2o1)Nc1ccc2ccccc2c1,0,·,·,·,·,·
Cc1nc2ccc(S(=O)(=O)NCC(=O)N3CCN(c4ccccc4)CC3)cc2s1,-2,1,-39*,-7,-5,0
O=C(COc1nsnc1N1CCOCC1)N/N=C/c1ccccc1O,-1,11,-3,32*,-5,2
COc1ccc(N=Nc2nc3cc(Br)c(Br)cc3n2C)c(OC)c1,-3,88*,-12,-2,-5,55*
Cn1c(-c2c(N)n(CCCc3ccccc3)c3nc4ccccc4nc23)nc2ccccc21,-7,52*,3,0,-5,-1
CCc1cc(=O)oc2c(C)c(OC(C)C(=O)NCc3cccnc3)ccc12 (stereo not given),8,·,·,·,·,·
Cc1ccc(NC(=O)COC(=O)Cc2c[nH]c3ccccc23)cc1C,0,1,-75*,7,-4,0
CCN(CCC(F)(F)F)C(=O)Cc1c[nH]c2ccccc12,1,·,·,·,·,·
N#CC(C#N)=C1C=CC=CN1/C(=C\c1ccco1)C(=O)c1ccc(Br)cc1,1,5,-48*,3,-11,0
CC(NC(=O)c1cccc(S(=O)(=O)N2CCN(C)CC2)c1)c1ccc(Cl)cc1Cl (stereo not given),-2,16,-45*,-8,-5,0
CCOC(=O)C1(Cc2cccc(OC)c2)CCN(CC(O)CO)CC1 (stereo not given),-5,1,-44*,-3,-6,-1
CCCC(C)NC(=O)c1cccc(Oc2ccccc2)c1 (stereo not given),-2,33*,6,6,-5,-2
Cc1ccc(-c2cc(C(=O)Nc3cc(C)ccc3O)no2)cc1,3,3,-8,0,2,0
COc1ccc2c(c1)C1(C)CC(C)(C)N2C(=O)N1c1ccccc1 (stereo not given),0,56*,-4,19,8,0
Cc1cccc(CN2CCN(CC(=O)Nc3c(C)cccc3C)S2(=O)=O)c1,1,5,3,0,4,36*
NC(=O)CC(NC(=O)Cc1ccc(Br)cc1)c1ccc(NCCN2CCCCC2)c([N+](=O)[O-])c1 (stereo not given),-3,4,-45*,10,0,0
CCN(Cc1ccc(O)cc1)CC1CCCN(CCc2cccc(F)c2)C1 (stereo not given),1,4,-21,-4,-11,1
Cc1ccc(C(O)CNC(=O)C2CCC2)cc1 (stereo not given),0,·,·,·,·,·
Cc1cc(C)cc(C(=O)OCC(=O)N2CCCCCC2)c1,-4,0,-30*,-17,-11,0
Cc1cccc(-c2cc(=O)c(C(=O)O)cn2-c2ccc(F)cc2F)c1,-1,3,-40*,5,-7,0
CCOC(=O)C1CCCN(c2ncnc3c2cnn3-c2ccc(C)c(Cl)c2)C1 (stereo not given),-7,-1,-34*,-4,-2,0
NC(=S)c1ccc(S(N)(=O)=O)cc1,-7,·,·,·,·,·
CC(=O)N1CCn2c3c(c4cc(C)ccc42)CCCC31 (stereo not given),2,1,-15,-18,-2,-1
SMILES,LDHA inh,D1 ag,D1 antagonist,TRHR enhancer,D1 potentiator,TRHR ag
O=C(Cc1ccccc1F)NC1CCC(c2ccccc2)CC1 (stereo not given),5,·,·,·,·,·
CCOc1cc(CNC(=O)CCCn2c(=O)c3cccn3c3cccnc32)cc(OCC)c1OCC,0,0,-33*!,-3,-5,1
COc1cc(C2c3c(oc4ccc(F)cc4c3=O)C(=O)N2c2nc(C)c(C)s2)cc(OC)c1OC (stereo not given),3,52*,2,10,-8,0
CCOC(=O)c1csc(-c2ccc3c(c2)CCO3)n1,-1,1,2,-3,-2,0
O=C(Cc1ccc(F)cc1)N1CCN(c2ccc([N+](=O)[O-])cc2)CC1,2,13,-55*,-7,-2,0
CCOC(=O)C1CCN(C(c2cccs2)c2sc3nc(C)nn3c2O)CC1 (stereo not given),-2,0,3,-4,-10,0
CN1CCC/C(=C\Cl)C1=O,1,·,·,·,·,·
COc1ccc(C(=O)N2CCN(c3oc(-c4ccccc4OC)nc3C#N)CC2)cc1,-2,·,·,·,·,·
Cc1cc(C)c2[nH]c(-c3ccccc3)c(-c3ccccc3)c2c1,0,·,·,·,·,·
Cc1cc(S(=O)(=O)N2CCN(C)CC2)c(C)cc1Cl,5,·,·,·,·,·
N#C/C(=C\c1cn(CC(=O)NCc2ccco2)c2ccccc12)C(=O)NCc1ccco1,0,·,·,·,·,·
Cc1ccc(C=Nc2ccccc2C(N)=O)cc1,-3,60*,-35*,-8,-8,0
COc1cc(-c2nnc(SCC(=O)NC3CCCC3)n2C)cc(OC)c1O,0,2,-41*,-2,-4,0
COc1ccc(NC(=S)NCc2ccc(F)cc2)c(OC)c1,-2,4,-31*,-5,-17,-1
Cc1c(C(=O)NCc2ccco2)oc2ccccc12,-8,1,14,6,1,-1
Cc1cc(OCC(O)CNC(C)c2ccccc2)ccc1C(C)C (stereo not given),1,30*,48,10,0,3
CCOc1ccc(OCCC(=O)OCC(=O)Nc2ccc3c(c2)OCO3)cc1,-2,7,-53*,-7,-6,0
O=C(NCCc1ccccc1)c1nnc(Cc2cccc(F)c2)o1,-7,38*,5,-4,0,0
CCOP(=O)(c1ccccc1)c1nc(-c2ccc(F)cc2)oc1N1CCCCC1 (stereo not given),1,33*,4,0,-4,2
Cc1ccc2nc(NC(=O)COC(=O)c3ccco3)sc2c1,0,1,-6,2,-8,0
O=c1oc2ccc3ccccc3c2cc1-c1nnc(Nc2ccccc2)s1,-11,10,9,-1,3,3
COc1cc(Nc2ncnc3c2cnn3-c2ccc(Cl)cc2)cc(OC)c1OC,-10,·,·,·,·,·
CCOc1ccc(NC(=O)CSC2=NC3(CCCCC3)Nc3ccccc32)cc1,9,·,·,·,·,·
